In PubChem BioAssay (EPA / NIEHS):
Records with an inconclusive call do not appear. Calls of active or inactive are those of the source. The calls were made as follows: active = hit-call score of the fitted dose curve at least 0.9, where 1 is the maximum; inconclusive = response in the unintended direction; inactive = score below 0.9.

Legend:
[1] = molecular target: rat CYP1A2, Cyp1a2 (gene 24297) (UniProt P04799); experiment: NVS_ADME_rCYP1A2: NovaScreen (NVS) CYP450-related Enzyme Activity (ADME) Assay for rat CYP1A2 (AID 2283115)
Sequence of rat CYP1A2, Cyp1a2 (gene 24297) (P04799 whole entry, looked up): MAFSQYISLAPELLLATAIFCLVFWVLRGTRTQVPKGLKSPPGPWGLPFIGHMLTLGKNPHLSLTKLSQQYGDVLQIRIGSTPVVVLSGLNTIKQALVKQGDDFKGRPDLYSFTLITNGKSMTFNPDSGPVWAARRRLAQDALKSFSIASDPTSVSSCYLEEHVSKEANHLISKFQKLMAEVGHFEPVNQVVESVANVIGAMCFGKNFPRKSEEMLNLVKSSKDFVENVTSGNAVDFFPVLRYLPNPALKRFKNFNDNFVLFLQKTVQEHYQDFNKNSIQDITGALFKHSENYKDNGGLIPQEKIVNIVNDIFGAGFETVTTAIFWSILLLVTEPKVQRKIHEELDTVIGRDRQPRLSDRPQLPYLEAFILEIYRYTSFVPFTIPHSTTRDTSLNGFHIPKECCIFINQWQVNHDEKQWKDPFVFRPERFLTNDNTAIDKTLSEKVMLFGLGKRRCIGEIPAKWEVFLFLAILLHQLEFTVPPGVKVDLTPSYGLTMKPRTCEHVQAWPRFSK
Summary of the method: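 Primary testing ran in duplicate at 10 uM, with actives re-tested across concentration series. Fluorescence intensity from substrate turnover by recombinant protein, measured 1 hour post-dosing, with signal loss scored against acetonitrile vehicle.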

rat CYP3A1, gene 25642 = experiment: NVS_ADME_rCYP3A1: NovaScreen (NVS) CYP450-related Enzyme Activity (ADME) Assay for rat CYP3A1 (AID 2283126)
Summary of the method: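 Compounds went first at 10 uM duplicate, then to series with 20 uM maximum. Fluorescence from substrate turnover by the recombinant enzyme was measured 0.5 h post-dosing, inhibition scored against acetonitrile vehicle.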

[2] = molecular target: rat CYP2D1, Cyp2d1 (gene 266684) (UniProt P10633); experiment: NVS_ADME_rCYP2D1: NovaScreen (NVS) CYP450-related Enzyme Activity (ADME) Assay for rat CYP2D1 (AID 2283122)
Sequence of rat CYP2D1, Cyp2d1 (gene 266684) (P10633 whole entry, looked up): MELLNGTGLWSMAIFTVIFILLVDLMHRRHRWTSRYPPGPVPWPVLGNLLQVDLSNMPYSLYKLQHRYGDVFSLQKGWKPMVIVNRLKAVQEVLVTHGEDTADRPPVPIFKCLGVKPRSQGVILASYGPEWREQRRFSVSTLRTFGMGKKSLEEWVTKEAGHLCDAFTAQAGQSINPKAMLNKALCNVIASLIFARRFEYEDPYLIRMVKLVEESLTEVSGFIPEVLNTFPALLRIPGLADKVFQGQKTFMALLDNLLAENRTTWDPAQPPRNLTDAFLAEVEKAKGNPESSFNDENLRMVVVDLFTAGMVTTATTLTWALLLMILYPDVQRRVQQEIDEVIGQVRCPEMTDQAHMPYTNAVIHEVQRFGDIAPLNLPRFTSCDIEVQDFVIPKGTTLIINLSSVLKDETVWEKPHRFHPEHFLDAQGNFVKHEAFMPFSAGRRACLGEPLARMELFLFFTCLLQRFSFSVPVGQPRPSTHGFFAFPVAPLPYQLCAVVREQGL
Summary of the method: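 Rat CYP2D1 enzyme activity measured by fluorescence intensity in a cell-free format, 0.75 h post-dosing, acetonitrile as negative control. Screening at 10 uM in duplicate, with actives followed in concentration series up to 20 uM.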

[3] = molecular target: human Acetylcholinesterase (AChE), ACHE (gene 43) (UniProt P22303); experiment: NVS_ENZ_hAChE: NovaScreen (NVS) Enzymatic Assay for human Acetylcholinesterase (AChE) (AID 2283129)
Sequence of human Acetylcholinesterase (AChE), ACHE (gene 43) (P22303 whole entry, looked up): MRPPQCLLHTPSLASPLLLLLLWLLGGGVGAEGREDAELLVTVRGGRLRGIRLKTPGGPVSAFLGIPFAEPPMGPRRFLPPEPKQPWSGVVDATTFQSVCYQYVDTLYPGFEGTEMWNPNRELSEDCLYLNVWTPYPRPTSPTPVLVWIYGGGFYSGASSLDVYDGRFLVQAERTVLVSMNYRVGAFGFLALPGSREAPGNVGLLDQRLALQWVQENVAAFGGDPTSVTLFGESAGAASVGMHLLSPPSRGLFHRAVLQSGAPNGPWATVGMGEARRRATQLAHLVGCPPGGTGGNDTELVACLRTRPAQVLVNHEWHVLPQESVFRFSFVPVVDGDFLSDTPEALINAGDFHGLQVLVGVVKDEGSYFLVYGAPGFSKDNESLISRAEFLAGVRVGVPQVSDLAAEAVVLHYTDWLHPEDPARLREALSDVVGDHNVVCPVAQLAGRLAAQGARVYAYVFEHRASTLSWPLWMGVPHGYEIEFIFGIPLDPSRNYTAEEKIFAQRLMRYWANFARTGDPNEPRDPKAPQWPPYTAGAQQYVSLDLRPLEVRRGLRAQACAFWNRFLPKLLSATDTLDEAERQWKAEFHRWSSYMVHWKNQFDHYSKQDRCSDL
Summary of the method: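 Actives from a duplicate single-point screen (25 uM) were followed up in concentration series. Enzyme activity read by absorbance (colorimetric) 0.33 hour after dosing, cell-free, normalized to DMSO, with loss of signal scored.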

[4] = molecular target: rat CYP2D2, Cyp2d26 (gene 25053) (UniProt P10634); experiment: NVS_ADME_rCYP2D2: NovaScreen (NVS) CYP450-related Enzyme Activity (ADME) Assay for rat CYP2D2 (AID 2283124)
Sequence of rat CYP2D2, Cyp2d26 (gene 25053) (P10634 whole entry, looked up, canonical isoform): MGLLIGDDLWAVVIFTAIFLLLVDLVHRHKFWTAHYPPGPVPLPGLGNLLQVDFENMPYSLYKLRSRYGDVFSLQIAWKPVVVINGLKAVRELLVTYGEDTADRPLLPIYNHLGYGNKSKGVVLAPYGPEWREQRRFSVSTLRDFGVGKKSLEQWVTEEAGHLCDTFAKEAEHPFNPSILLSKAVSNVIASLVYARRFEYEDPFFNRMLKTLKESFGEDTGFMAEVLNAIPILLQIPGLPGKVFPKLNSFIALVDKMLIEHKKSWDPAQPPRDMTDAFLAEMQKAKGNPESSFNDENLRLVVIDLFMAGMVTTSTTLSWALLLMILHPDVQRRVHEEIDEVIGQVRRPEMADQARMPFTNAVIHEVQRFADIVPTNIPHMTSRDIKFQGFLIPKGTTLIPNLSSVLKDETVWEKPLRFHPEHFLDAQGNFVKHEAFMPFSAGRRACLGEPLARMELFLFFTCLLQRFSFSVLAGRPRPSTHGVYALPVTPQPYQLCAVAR
Summary of the method: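 Single-concentration duplicate testing at 10 uM, followed by concentration-response (top 20 uM) for chemicals passing threshold. Enzyme activity of the recombinant rat isoform measured by fluorescence after 0.75 h, acetonitrile as baseline.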

[5] = molecular target: rat CYP2C12, Cyp2c12 (gene 25011) (UniProt P11510); experiment: NVS_ADME_rCYP2C12: NovaScreen (NVS) CYP450-related Enzyme Activity (ADME) Assay for rat CYP2C12 (AID 2283119)
Sequence of rat CYP2C12, Cyp2c12 (gene 25011) (P11510 whole entry, looked up): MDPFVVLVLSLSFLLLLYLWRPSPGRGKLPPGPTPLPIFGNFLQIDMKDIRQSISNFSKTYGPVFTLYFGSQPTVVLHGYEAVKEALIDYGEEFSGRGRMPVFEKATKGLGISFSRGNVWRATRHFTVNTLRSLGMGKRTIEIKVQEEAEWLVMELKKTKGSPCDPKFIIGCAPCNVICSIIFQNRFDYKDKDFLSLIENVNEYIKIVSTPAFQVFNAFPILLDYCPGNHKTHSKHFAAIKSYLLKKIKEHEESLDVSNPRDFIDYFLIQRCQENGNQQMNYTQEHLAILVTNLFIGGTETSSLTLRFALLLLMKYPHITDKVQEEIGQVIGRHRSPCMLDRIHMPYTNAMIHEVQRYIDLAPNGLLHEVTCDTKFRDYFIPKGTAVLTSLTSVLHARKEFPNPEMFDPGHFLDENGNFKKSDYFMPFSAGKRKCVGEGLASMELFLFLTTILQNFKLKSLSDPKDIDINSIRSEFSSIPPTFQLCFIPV
Summary of the method: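 Fluorescent-substrate turnover by recombinant rat CYP2C12, measured at 0.5 h, normalized to acetonitrile vehicle. Chemicals screened first at a single 10 uM concentration in duplicate, with concentration series for actives.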

[6] = molecular target: rat CYP2C13, Cyp2c13 (gene 171521) (UniProt P20814); experiment: NVS_ADME_rCYP2C13: NovaScreen (NVS) CYP450-related Enzyme Activity (ADME) Assay for rat CYP2C13 (AID 2283121)
Sequence of rat CYP2C13, Cyp2c13 (gene 171521) (P20814 whole entry, looked up): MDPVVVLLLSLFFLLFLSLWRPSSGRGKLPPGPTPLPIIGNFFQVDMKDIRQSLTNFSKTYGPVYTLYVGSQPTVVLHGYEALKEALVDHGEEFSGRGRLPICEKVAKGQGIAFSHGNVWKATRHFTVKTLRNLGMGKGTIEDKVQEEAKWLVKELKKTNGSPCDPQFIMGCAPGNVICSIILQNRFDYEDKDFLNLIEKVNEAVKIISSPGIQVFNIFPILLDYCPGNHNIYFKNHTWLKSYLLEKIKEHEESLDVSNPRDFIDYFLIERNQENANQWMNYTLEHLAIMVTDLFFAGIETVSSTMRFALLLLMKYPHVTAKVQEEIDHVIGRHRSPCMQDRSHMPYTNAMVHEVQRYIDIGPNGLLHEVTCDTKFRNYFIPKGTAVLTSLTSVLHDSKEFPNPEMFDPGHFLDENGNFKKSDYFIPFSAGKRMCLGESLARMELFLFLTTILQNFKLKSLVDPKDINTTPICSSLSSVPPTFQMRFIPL
Summary of the method: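 Inhibition is read as decreased fluorescent product formation, referenced to acetonitrile vehicle. Cell-free recombinant rat Cyp2c13 reaction ran 0.75 hour; compounds first at 10 uM in duplicate, then concentration series for actives.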

Caspase-1 (Homo sapiens) = Caspase-1 (Homo sapiens) (UniProt P29466); experiment: NVS_ENZ_hCASP1: NovaScreen (NVS) Enzymatic Assay for human Caspase 1 (CASP1) (AID 2283132)
Sequence of Caspase-1 (Homo sapiens) (P29466 whole entry, looked up): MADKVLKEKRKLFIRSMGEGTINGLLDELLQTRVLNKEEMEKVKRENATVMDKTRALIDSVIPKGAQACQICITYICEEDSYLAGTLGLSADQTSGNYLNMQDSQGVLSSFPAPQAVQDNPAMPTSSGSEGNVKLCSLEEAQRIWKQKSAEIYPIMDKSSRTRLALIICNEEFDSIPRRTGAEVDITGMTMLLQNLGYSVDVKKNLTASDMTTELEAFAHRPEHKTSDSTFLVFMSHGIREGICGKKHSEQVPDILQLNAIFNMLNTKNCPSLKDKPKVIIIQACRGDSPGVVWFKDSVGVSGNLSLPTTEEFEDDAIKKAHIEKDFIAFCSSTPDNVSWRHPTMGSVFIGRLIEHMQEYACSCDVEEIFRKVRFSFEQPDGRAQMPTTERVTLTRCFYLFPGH
Summary of the method: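 Compounds were first tested in duplicate at 25 uM, with follow-up concentration series up to 50 uM. The bacterially expressed enzyme was read by fluorescence at 1 h post-dosing. Signal loss versus DMSO baseline indicates reduced enzyme activity.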

[7] = molecular target: human Beta-secretase (BACE), BACE1 (gene 23621) (UniProt P56817); experiment: NVS_ENZ_hBACE: NovaScreen (NVS) Enzymatic Assay for human Beta-secretase (BACE) (AID 2283140);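 also: hits are inhibitors that reduce fluorescent substrate signal versus DMSO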
Summary of the method: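 SF9-expressed enzyme, cell-free; fluorescent substrate readout after 1 h. Screened at 25 uM single concentration, duplicate; hits retested in concentration series. Activity relative to DMSO baseline, loss-of-signal.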

[8] = molecular target: human Caspase 5 (CASP5), CASP5 (gene 838) (UniProt P51878); experiment: NVS_ENZ_hCASP5: NovaScreen (NVS) Enzymatic Assay for human Caspase 5 (CASP5) (AID 2283137)
Sequence of human Caspase 5 (CASP5), CASP5 (gene 838) (P51878 whole entry, looked up): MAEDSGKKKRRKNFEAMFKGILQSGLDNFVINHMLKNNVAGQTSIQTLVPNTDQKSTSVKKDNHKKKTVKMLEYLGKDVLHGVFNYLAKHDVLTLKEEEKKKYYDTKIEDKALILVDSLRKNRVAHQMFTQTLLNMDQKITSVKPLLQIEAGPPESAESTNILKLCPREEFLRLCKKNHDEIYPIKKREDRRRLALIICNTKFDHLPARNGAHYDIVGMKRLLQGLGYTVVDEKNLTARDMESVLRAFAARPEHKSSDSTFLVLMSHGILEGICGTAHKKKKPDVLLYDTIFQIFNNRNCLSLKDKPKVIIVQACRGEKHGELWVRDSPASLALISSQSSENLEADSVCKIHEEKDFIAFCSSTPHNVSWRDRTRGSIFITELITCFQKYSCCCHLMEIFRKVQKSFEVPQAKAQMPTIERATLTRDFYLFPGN
Summary of the method: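 Fluorescent substrate readout of CASP5 activity (loss-of-signal), measured 2 h post-dose. Protein expressed in E. coli. Primary screen duplicate at 25 uM; actives meeting threshold (e.g., 30% inhibition) rerun singleton, max 50 uM.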

[9] = molecular target: human Caspase 10 (CASP10), CASP10 (gene 843) (UniProt Q92851); experiment: NVS_ENZ_hCASP10: NovaScreen (NVS) Enzymatic Assay for human Caspase 10 (CASP10) (AID 2283133)
Summary of the method: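 Fluorescence-intensity enzyme read-out of E. coli-expressed CASP10 activity, 1 h after compound. Single-point duplicates at 25 uM preceded concentration-response testing (top 50 uM) of hits; inhibition expressed as signal loss versus DMSO.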

[10] = molecular target: human Caspase 2 (CASP2), CASP2 (gene 835) (UniProt P42575); experiment: NVS_ENZ_hCASP2: NovaScreen (NVS) Enzymatic Assay for human Caspase 2 (CASP2) (AID 2283135)
Sequence of human Caspase 2 (CASP2), CASP2 (gene 835) (P42575 whole entry, looked up): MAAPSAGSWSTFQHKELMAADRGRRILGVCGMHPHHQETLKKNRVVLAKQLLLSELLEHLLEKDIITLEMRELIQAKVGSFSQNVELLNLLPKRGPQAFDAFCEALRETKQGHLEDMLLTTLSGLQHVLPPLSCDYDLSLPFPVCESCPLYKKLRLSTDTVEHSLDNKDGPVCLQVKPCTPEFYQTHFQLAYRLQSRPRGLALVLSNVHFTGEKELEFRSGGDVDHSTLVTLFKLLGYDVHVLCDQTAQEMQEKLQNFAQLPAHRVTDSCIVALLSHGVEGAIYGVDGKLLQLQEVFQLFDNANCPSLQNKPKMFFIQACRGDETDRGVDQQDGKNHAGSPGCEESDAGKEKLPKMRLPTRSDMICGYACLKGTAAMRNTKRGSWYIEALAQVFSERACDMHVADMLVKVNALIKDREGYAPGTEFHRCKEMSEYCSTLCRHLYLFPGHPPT
Summary of the method: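 Single-point duplicate testing at 25 uM preceded concentration series topping at 50 uM. Activity of the recombinant E. coli-derived protease was followed by fluorescent substrate cleavage 1 h post-dosing, relative to DMSO.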

[11] = molecular target: human Casein Kinase 1-delta (CK1D), CSNK1D (gene 1453) (UniProt P48730); experiment: NVS_ENZ_hCK1D: NovaScreen (NVS) Enzymatic Assay for human Casein Kinase 1-delta (CK1D) (AID 2283148)
Summary of the method: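 Recombinant human CK1-delta, cell-free; fluorescent substrate with electrophoretic mobility-shift separation of product, read 1 h after dosing. Single 25 uM duplicate screen, then concentration-response up to 50 uM; loss of signal vs DMSO.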

Caspase-3 (Homo sapiens) = Caspase-3 (Homo sapiens) (UniProt P42574); experiment: NVS_ENZ_hCASP3: NovaScreen (NVS) Enzymatic Assay for human Caspase 3 (CASP3) (AID 2283139)
Summary of the method: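 Single-concentration screening at 25 uM in duplicate, with concentration-response follow-up to a 50 uM maximum for chemicals passing the threshold. Caspase-3 (human, E. coli-expressed) activity was read as substrate fluorescence after 1 h, with loss of signal relative to DMSO.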

[12] = molecular target: human Aurora Kinase A - serine/threonine-protein Kinase 6 (AurA), AURKA (gene 6790) (UniProt O14965); experiment: NVS_ENZ_hAurA: NovaScreen (NVS) Enzymatic Assay for human Aurora Kinase A - serine/threonine-protein Kinase 6 (AurA) (AID 2283142)
Sequence of human Aurora Kinase A - serine/threonine-protein Kinase 6 (AurA), AURKA (gene 6790) (O14965 whole entry, looked up): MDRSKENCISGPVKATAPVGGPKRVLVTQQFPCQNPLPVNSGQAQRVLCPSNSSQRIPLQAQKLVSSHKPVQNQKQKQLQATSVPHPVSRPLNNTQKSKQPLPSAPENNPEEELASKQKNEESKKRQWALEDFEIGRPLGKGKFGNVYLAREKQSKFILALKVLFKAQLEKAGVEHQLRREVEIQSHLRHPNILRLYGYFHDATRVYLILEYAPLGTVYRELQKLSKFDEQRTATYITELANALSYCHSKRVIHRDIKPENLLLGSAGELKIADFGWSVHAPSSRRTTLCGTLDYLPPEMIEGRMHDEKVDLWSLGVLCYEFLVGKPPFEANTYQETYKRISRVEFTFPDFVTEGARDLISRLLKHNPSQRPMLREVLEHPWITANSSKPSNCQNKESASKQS
Summary of the method: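 Recombinant human AurA activity read by fluorescence after mobility-shift separation of product from substrate; 1 hour incubation. Chemicals first run in duplicate at 25 uM, then concentration series to 50 uM if over threshold; fitted relative to DMSO.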

SMILES: CC(C)NC(=O)N1CC(=O)N(c2cc(Cl)cc(Cl)c2)C1=O
- outcome [1]: inactive
- AC50 (rat CYP3A1, gene 25642): 2.27 µM (active)

SMILES: Nc1cnn(-c2ccccc2)c(=O)c1Cl
- AC50 [2]: 2.37 µM (active)
- AC50 (rat CYP3A1, gene 25642): 7.35 µM (active)

SMILES: CCC(C)n1c(=O)[nH]c(C)c(Br)c1=O (stereo unspecified)
- AC50 [2]: 3.93 µM (active)
- outcome [3]: inactive

SMILES: CCOP(=S)(OCC)Oc1nc(Cl)n(C(C)C)n1
- AC50 [4]: 5.76 µM (active)
- AC50 (rat CYP3A1, gene 25642): 3.46 µM (active)

SMILES: C=CCOC(=O)C(C)(C)OC(=O)c1cc(-n2c(=O)cc(C(F)(F)F)n(C)c2=O)ccc1Cl
- outcome [5]: inactive
- AC50 (rat CYP3A1, gene 25642): 0.595 µM (active)

SMILES: COP(=S)(OC)SCn1nnc2ccccc2c1=O
- AC50 [6]: 3.03 µM (active)
- AC50 [2]: 6.92 µM (active)
- AC50 [4]: 7.04 µM (active)
- AC50 (rat CYP3A1, gene 25642): 3.02 µM (active)
- outcome [3]: inactive

SMILES: CCCCC(C#N)(Cn1cncn1)c1ccc(Cl)cc1 (stereo unspecified)
- AC50 [5]: 4.51 µM (active)
- AC50 [6]: 4.37 µM (active)
- AC50 [2]: 8.64 µM (active)
- AC50 [4]: 6.44 µM (active)
- AC50 (rat CYP3A1, gene 25642): 3.82 µM (active)

SMILES: COP(=S)(OC)Oc1ccc([N+](=O)[O-])c(C)c1
- outcome [1]: inactive
- AC50 [5]: 8.05 µM (active)
- AC50 [6]: 10 µM (active)
- AC50 [4]: 5.28 µM (active)
- AC50 (rat CYP3A1, gene 25642): 8.22 µM (active)

SMILES: CCN(CC)C(=O)C(C)Oc1cccc2ccccc12 (stereo unspecified)
- AC50 [4]: 6.02 µM (active)
- AC50 (rat CYP3A1, gene 25642): 4.43 µM (active)
- outcome (Caspase-1 (Homo sapiens)): inactive

SMILES: CC(C)=CC1C(C(=O)OCc2coc(Cc3ccccc3)c2)C1(C)C (stereo unspecified)
- AC50 [2]: 5.37 µM (active)
- outcome (Caspase-1 (Homo sapiens)): inactive
- AC50 [7]: 40.5 µM (active)

SMILES: O=c1n(Cl)c(=O)n(Cl)c(=O)n1Cl
- outcome (Caspase-1 (Homo sapiens)): inactive
- outcome [8]: inactive

SMILES: COc1cc(OC)nc(NC(=O)NS(=O)(=O)c2ncccc2OCC(F)(F)F)n1
- outcome (Caspase-1 (Homo sapiens)): inactive

SMILES: Nc1c(Cl)c(Cl)nc(C(=O)O)c1Cl
- AC50 [9]: 10.5 µM (active)
- outcome [8]: inactive

SMILES: CN/C(=N\[N+](=O)[O-])NCc1cnc(Cl)s1
- outcome [10]: inactive
- outcome [11]: inactive

SMILES: CC(C)N1C(=O)N(c2ccccc2)CSC1=NC(C)(C)C
- outcome [10]: inactive

SMILES: CCOc1nc(C(Cl)(Cl)Cl)ns1
- outcome (Caspase-3 (Homo sapiens)): inactive

SMILES: CCCC(=NOCC)C1=C(O)CC(CC(C)SCC)CC1=O (stereo unspecified)
- outcome [12]: inactive
